Screening data from PubChem BioAssay.
A selection: hits, their analogues and other compounds. The true share with any hit is near 3.8%.
ADAM10 inh: human ADAM10 inhibitors, primary screen, biochemical, QFRET, HTS; inhibition, % at 7 µM; recombinant ADAM10, EDANS/DABCYL FRET peptide cleavage, 3 h; 370,000 compounds, 0.62% hits; Disintegrin and metalloproteinase domain-containing protein 10 (Homo sapiens), O14672;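 active means inhibition above a per-campaign cutoff equal to the mean of compounds falling between control-based bounds plus 3 SD, cut at about 20% in these data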;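 further: 0% = DMSO wells while the 100% control is not disclosed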
rRNA inh HTS: reduced GFP signal of wild-type E. coli, primary screen, bacterial rRNA inhibitor project, GFP/RFP fluorescence, OD600, single point | GFP signal change (wild-type ribosome), % (concentration not given with the values) | E. coli WT GFP vs humanized-ribosome RFP mutants, 24 h; active compounds read low; DMSO median 0, no signal -100 | 350,000 compounds, 1.6% hits;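 active means significant combined selectivity score with lowered wild-type GFP, culture density cut under 30%, mutant RFP and density less affected; inactive means any of these conditions unmet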
KLK7 zymogen act: proKLK7 zymogen activators, primary screen, biochemical, fluorescence intensity; Kallikrein-7 (Homo sapiens), P49862; purified proKLK7, EDANS-DABCYL substrate fluorescence; 100% is mature enzyme control, 0% vehicle; activation, % at 7 µM; 370,000 compounds, 0.9% hits; AID 652039, 2013;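 active means activation above the mean of all tested compounds plus 3 SD, computed per campaign excluding outliers beyond control limits, cut at about 13% in these data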
ADAM17 inh: ADAM17 inhibitors, primary screen, biochemical, QFRET; 370,000 compounds, 0.83% hits; inhibition, % at 6.95 µM; Disintegrin and metalloproteinase domain-containing protein 17 (Homo sapiens), P78536; recombinant ADAM17, EDANS/DABCYL FRET peptide cleavage;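 active means inhibition above the mean of compounds lying between control limits plus 3 SD, set per campaign, cut at about 8.5% in these data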;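 further: 0% = DMSO-only wells as the low control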
Target sequence (P78536 215-824 limits assumed): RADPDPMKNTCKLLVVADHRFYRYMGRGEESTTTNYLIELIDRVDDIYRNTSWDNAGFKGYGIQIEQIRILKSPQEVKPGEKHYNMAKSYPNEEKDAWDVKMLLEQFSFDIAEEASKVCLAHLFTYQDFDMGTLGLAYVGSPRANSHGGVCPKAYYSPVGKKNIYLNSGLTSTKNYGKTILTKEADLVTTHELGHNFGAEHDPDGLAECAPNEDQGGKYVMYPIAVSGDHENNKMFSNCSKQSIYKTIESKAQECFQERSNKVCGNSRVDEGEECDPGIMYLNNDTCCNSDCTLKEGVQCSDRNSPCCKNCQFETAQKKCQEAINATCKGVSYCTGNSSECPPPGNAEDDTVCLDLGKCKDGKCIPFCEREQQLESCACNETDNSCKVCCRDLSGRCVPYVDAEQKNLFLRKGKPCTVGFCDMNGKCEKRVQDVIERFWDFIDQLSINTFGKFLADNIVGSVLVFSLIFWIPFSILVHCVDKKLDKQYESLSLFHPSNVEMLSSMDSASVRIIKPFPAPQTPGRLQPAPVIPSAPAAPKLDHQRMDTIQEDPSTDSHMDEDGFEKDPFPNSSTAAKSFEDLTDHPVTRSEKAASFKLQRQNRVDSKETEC
FGF22 binding: binders of human FGF22 protein, primary screen, FGF22 synaptogenesis inhibitor project, biophysical, thermal shift, single point; Fibroblast growth factor 22 (Homo sapiens), Q9HCT0; recombinant FGF22 thermal shift, SYPRO orange fluorescence; percent of sucrose octasulfate shift, DMSO zero; activity (Tm shift, normalised), % at 9.99 µM; 340,000 compounds, 1.5% hits; AID 651658, 2012;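 active means mean Tm shift, scaled 0 neutral to 100 positive control, at about 1.3% or above, every replicate too, limit read from the data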
Numbers without * were called inactive.

For N#Cc1ccc(OCCOCCNC2CCCC2)cc1 the results were ADAM10 inh -5, rRNA inh HTS 9, KLK7 zymogen act -1, ADAM17 inh -1 and FGF22 binding 44*.
O=C(O)CSCC(=O)NCc1c(Cl)cccc1Oc1ccccc1 was read as ADAM10 inh -5, KLK7 zymogen act 0, ADAM17 inh -4 and FGF22 binding 0.
Screening CC(=O)Nc1ccc(C(=O)CSc2nnc(-c3ccccc3F)n2CCc2ccccc2)cc1 returned ADAM10 inh 9, rRNA inh HTS -35*, KLK7 zymogen act 0, ADAM17 inh 3 and FGF22 binding 0.
For Cc1cccc(N2CCN(Cc3nc(-c4cccc(Cl)c4)oc3C)CC2)n1 the results were ADAM10 inh -7, KLK7 zymogen act 0, ADAM17 inh -2 and FGF22 binding 0.
For CN(C)C(=O)c1cccc(-c2ccc3c(c2)[C@H]2[C@H](CCN2C(=O)c2ccccc2)[C@@H](CO)N3C)c1 the results were rRNA inh HTS -10 and FGF22 binding -1.
`CC(C#N)Sc1nc2ccccc2c(=O)n1-c1ccccc1` (centres undefined) gave ADAM10 inh -8, rRNA inh HTS -22*, KLK7 zymogen act 1, ADAM17 inh -5 and FGF22 binding 0.
For O=C(O)c1cc(Nc2cc(Cl)c3nonc3c2[N+](=O)[O-])ccc1O the results were ADAM10 inh -2, rRNA inh HTS -11, KLK7 zymogen act 0, ADAM17 inh -3 and FGF22 binding 1.8*.
Screening COCCCNc1c2c(nc3ccccc13)CCC2 returned ADAM10 inh 8, rRNA inh HTS 13, KLK7 zymogen act 0, ADAM17 inh 1 and FGF22 binding 44*.
`O=C(C[C@@H]1C=C[C@H](NC(=O)Nc2cc(F)ccc2F)[C@@H](CO)O1)NCc1ccccn1` gave rRNA inh HTS 0 and FGF22 binding 0.
For O=C(C[C@@H]1CC[C@@H]2[C@H](COC[C@@H](O)CN2Cc2cccc(Cl)c2)O1)N1CCOCC1 the results were rRNA inh HTS 6 and FGF22 binding 0.
Cc1cc(=O)c2ccccc2n1Cc1ccccc1 was read as ADAM10 inh -2, rRNA inh HTS -22*, KLK7 zymogen act 0, ADAM17 inh -3 and FGF22 binding 44*.
`COc1cccc(C(=O)/C=C/Nc2ccc(S(=O)(=O)Nc3nc(C)cc(C)n3)cc2)c1` gave ADAM10 inh -13, rRNA inh HTS -21*, KLK7 zymogen act 1, ADAM17 inh -6 and FGF22 binding 1.
`Clc1ccccc1CN1CCN(CCCc2ccccc2)CC1` gave ADAM10 inh -1, rRNA inh HTS -2, KLK7 zymogen act 0, ADAM17 inh -1 and FGF22 binding 43*.
`COc1ccccc1-c1noc(CSc2nc(N)cc(=O)[nH]2)n1` gave ADAM10 inh 2, rRNA inh HTS 7, KLK7 zymogen act 0, ADAM17 inh -2 and FGF22 binding 43*.
`C/C=C/c1cnc2c(c1)C(=O)N([C@H](C)CO)C[C@@H](C)[C@@H](CN(C)Cc1ccc(F)cc1)O2` gave rRNA inh HTS 3 and FGF22 binding 0.
For COc1ccc(-c2nc3ccc(C)cn3c2Cc2cccc(F)c2)cc1OC the results were ADAM10 inh -271, rRNA inh HTS -61, KLK7 zymogen act -4, ADAM17 inh -83 and FGF22 binding 0.
Screening C[C@H](CO)N1C[C@H](C)[C@@H](CN(C)Cc2cccnc2)Oc2ncc(C#Cc3cccnc3)cc2C1=O returned rRNA inh HTS 1 and FGF22 binding 1.
Cc1nn(C)c(Oc2cccc(C(F)(F)F)c2)c1C=O was read as ADAM10 inh -7, rRNA inh HTS 5, KLK7 zymogen act 0, ADAM17 inh -5 and FGF22 binding 43*.
